Source: PubChem
Tb hexokinase: T. brucei hexokinase 1 inhibition; recombinant TbHK1, G6PDH-coupled NADH A340; inhibition, % at 10 µM; 220,000 compounds, 0.11% hits;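 active = inhibition of 50% or more in the single-dose primary screen; inactive = inhibition below 50%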
HSV replic up: HSV replication enhancement; 220,000 compounds, 0.005% hits; HSV replication augmentation in cells, fold increase; maximum fold increase; in the data active = maximum fold increase above about 1.5; inconclusive = no clear call, values can overlap the other calls; tested in PC3 cells
Insulin prom inh: TRM-6 insulin promoter activity inhibition | TRM-6 cells (human fetal islet line), insulin promoter-eGFP reporter, imaging; reporter expression induced with tamoxifen | inhibition, % at 2 µM | 130,000 compounds, 0.9% hits;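 active = inhibition above the mean plus 3 SD, with well images judged a real hit on visual review, cut at about 60% in these data, passing the limit was not always enough; inconclusive = inhibition over the cutoff but images rejected on review; inactive = inhibition not above the cutoff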
ROMK primary: modulators of human ROMK potassium channel. 130,000 compounds, 2% hits. Tet-inducible ROMK, thallium flux fluorescence; actives lie on both sides. B-score at 10 µM. AID 1918;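 active = signal ratio slope over the read window, or its plate-corrected B-score, at least 3 SD from the plate mean, either direction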;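 note: B-score of the F/F0 ratio slope over 7 to 12 s after thallium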
Target sequence (P48048 whole entry, looked up): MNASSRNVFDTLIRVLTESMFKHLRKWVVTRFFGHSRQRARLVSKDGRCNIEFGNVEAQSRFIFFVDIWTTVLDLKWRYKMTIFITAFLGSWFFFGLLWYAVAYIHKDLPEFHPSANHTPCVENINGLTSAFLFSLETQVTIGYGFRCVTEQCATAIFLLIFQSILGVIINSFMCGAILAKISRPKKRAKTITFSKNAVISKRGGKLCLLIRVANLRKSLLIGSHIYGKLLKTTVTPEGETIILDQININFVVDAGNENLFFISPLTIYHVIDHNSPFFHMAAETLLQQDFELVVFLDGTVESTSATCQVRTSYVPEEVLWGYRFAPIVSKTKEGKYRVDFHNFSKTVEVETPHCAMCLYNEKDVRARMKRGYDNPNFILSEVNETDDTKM
Ins promoter up: MIN6 insulin promoter up-regulation; z-score at 5 µM; 190,000 compounds, 0.3% hits; MIN6 insulin promoter-GFP reporter, high-content imaging; active compounds read high; AID 1625;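 active = z-score above 3 at 5 µM with at least 500 cells counted in the well; inconclusive = wells under 500 cells, flagged as cytotoxic or low count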
ROMK retest: confirmation of human ROMK potassium channel modulators; shares compounds with ROMK primary; ROMK thallium flux, fluorescence ratio; active compounds read low; AID 1917; normalized thallium flux (F/F0 slope) at 10 µM; 3,000 compounds, 54% hits;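 active = Flux at 10 µM at least 3 SD below or above vehicle control mean in one or both replicates; inconclusive = no clear call, values can overlap the other calls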
Each line names hits and unclear results; the compound was inactive in the other large screens (follow-up assays come after a bar, where shown). This is one part of a sample in which hits are shown more often than they occur.

CC1(C)CC(Nc2ccc(C(F)(F)F)cc2[N+](=O)[O-])CC(C)(C)N1	ROMK primary -2.57 (no result: Insulin prom inh) | ROMK retest 0.0546
CCOC(=O)N1CCN(S(=O)(=O)c2ccc3c(c2)OCC(=O)N3)CC1	ROMK primary -2.5 (no result: Insulin prom inh) | ROMK retest 0.058
O=C1N=C(N2CCOCC2)S/C1=C/c1ccc(-c2ccccc2Cl)o1	none (no result: ROMK primary) | ROMK retest 0.056
COc1cccc(/C(O)=C/c2nc3ccc(C(=O)NCCc4ccc(Cl)cc4)cc3[nH]c2=O)c1	none (no result: ROMK primary)
COc1ccc(S(=O)(=O)N2CCC(C(=O)Nc3c(F)cccc3F)CC2)cc1	none (no result: Insulin prom inh, ROMK primary) | ROMK retest inactive
Cc1cccc(C)c1OCC(O)CNS(=O)(=O)c1ccccc1C(=O)N1CCCCC1 (stereo not given)	none | ROMK retest inactive
Cc1ccc(/C=C(\C#N)C(=O)NCCN2CCOCC2)cc1	ROMK primary -3.2 | ROMK retest 0.06
CCn1c2ccccc2c2cc(CNCc3ccc(OC)cc3OC)ccc21	ROMK primary -5.1 (no result: Insulin prom inh) | ROMK retest 0.046
COc1cc(S(=O)(=O)Nc2ccccc2C)ccc1Cl	none (no result: ROMK primary) | ROMK retest inactive
Nc1ncnc2c1ncn2CCNCCc1ccccc1	none (no result: ROMK primary) | ROMK retest inactive
CN(C)c1ccc(/C=C/c2cc[n+](C)cc2)cc1	ROMK primary -7.3, Ins promoter up inconclusive (no result: HSV replic up) | ROMK retest 0.044
COc1ccc(S(=O)(=O)NCc2ccccc2Cl)cc1OC	none (no result: ROMK primary) | ROMK retest inactive
CC1(C)CC(N=C2C([N+](=O)[O-])=CC=C3C2=NC2(CCCCC2)N3O)CC(C)(C)N1	none (no result: Insulin prom inh, ROMK primary) | ROMK retest inactive
CCc1ccc(/C=C2\Oc3c(ccc(O)c3CN3CCN(CCO)CC3)C2=O)cc1	none (no result: Insulin prom inh, ROMK primary) | ROMK retest 0.049
C=CCn1c(C(CC)CC)nc2ccccc21	none (no result: Insulin prom inh)
O=C(Nc1ccc(F)cc1)c1ccccc1F	none
Cn1nc(-c2ccccc2)cc1NC(=O)c1cccs1	none (no result: Insulin prom inh, ROMK primary)
COc1ccc(S(=O)(=O)N(C)C)cc1NC(=O)Cc1cccs1	none
Clc1nssc1=Nc1ccc(Br)cc1	none
Cc1ccc2cc(CN(Cc3ccccc3)Cc3nnnn3C3CCCC3)c(=O)[nH]c2c1	ROMK primary -3 | ROMK retest 0.061
COc1ccc(CN(CC2CCCO2)C(=O)c2cc3sccc3n2C)c(OC)c1 (stereo not given)	none (no result: Insulin prom inh)
CCCSc1nnc(NC(=O)Nc2ccc(F)cc2)s1	none (no result: Insulin prom inh) | ROMK retest 0.062
COC(=O)Cc1c(C)c2ccc(OCC(=O)N(C)C)cc2oc1=O	ROMK primary 1.4 | ROMK retest inactive
O=S(=O)(c1ccc2oc(=S)[nH]c2c1)N1CCCCC1	none (no result: Insulin prom inh, ROMK primary)
Cc1ccccc1OCC(O)Cn1c(=N)n(Cc2ccccc2)c2ccccc21 (stereo not given)	ROMK primary -4.65, Ins promoter up inconclusive (no result: Insulin prom inh) | ROMK retest 0.0497
Cc1c(C#N)c(O)n(CCO)c(=O)c1N=Nc1ccc(S(N)(=O)=O)cc1	none (no result: Ins promoter up)
COCCN1CN(S(=O)(=O)c2ccc(Cl)cc2)c2nc3ccccc3nc21	none (no result: ROMK primary)
Cc1cccc(C2=N/C(=C\c3cccs3)C(=O)O2)c1	none (no result: Insulin prom inh, ROMK primary)
CCCN1C(=O)c2cc(C(=O)Nc3ccc(OC)c(OC)c3)ccc2C1Nc1ccc(OC)c(OC)c1 (stereo not given)	none
Cc1cc(C)n2nc(/C(C#N)=C/c3ccccn3)c(C#N)c2n1	ROMK primary -2.4 | ROMK retest 0.044
O=[N+]([O-])c1ccc2c(c1)nc1n2CCCCC1	none (no result: Insulin prom inh)
O=C(O)c1cc(Cl)c2c(c1)OCO2	none (no result: Insulin prom inh, ROMK primary)
C#CCNC(=O)C1=C[C@@H](c2ccc(C(F)(F)F)cc2)C[C@@H](OCCCCO)O1	none (no result: Insulin prom inh, ROMK primary)
O=C(NCC(c1cccs1)N1CCOCC1)c1ccccc1NS(=O)(=O)c1cc([N+](=O)[O-])ccc1Cl (stereo not given)	none (no result: Insulin prom inh, ROMK primary) | ROMK retest 0.068
COCCn1nnnc1C(c1cccc(C(F)(F)F)c1)N1CCN(Cc2ccccc2)CC1 (stereo not given)	ROMK primary -3.9 | ROMK retest 0.054
CCn1cc(C(=O)N2CCN(c3ccc(F)cc3)CC2)c2cc(OC)c(OC)cc2c1=O	none | ROMK retest inactive
COc1ccc(C2CC(=O)Oc3c(C(CCN4CCCC(C)C4)c4ccc(N(C)C)cc4)c(OC)cc(OC)c32)cc1 (stereo not given)	none (no result: Insulin prom inh, ROMK primary) | ROMK retest 0.059
CCN(CC)c1ccc2cc(C#N)c(=O)oc2c1	HSV replic up inconclusive, Ins promoter up 4.2 (no result: ROMK primary) | ROMK retest 0.046
CC(Sc1ccc(Cl)cc1)C(=O)Nc1ccc(S(=O)(=O)N2CCOCC2)cc1 (stereo not given)	none (no result: ROMK primary)
CN(Cc1ccccc1NS(=O)(=O)c1ccc2ccccc2c1)C1CCCCC1	ROMK primary -2.9 | ROMK retest inconclusive
COc1cc(CNCCc2ccccc2)ccc1OCc1ccc(Cl)nc1	ROMK primary -3.75 (no result: HSV replic up, Ins promoter up) | ROMK retest 0.057
O=C(COC(=O)[C@@H]1CC(O)CN1S(=O)(=O)c1ccccc1[N+](=O)[O-])Nc1ccc2ccccc2c1 (stereo not given in full)	none (no result: ROMK primary)
CCn1cc(/C=N\NC(=O)Cc2ccc(Cl)cc2)cn1	none
COc1ccc([C@H]2[C@H](C(=O)OC(C)(C)C)N3N=Cc4ccccc4C3C23C(=O)c2ccccc2C3=O)cc1OC (stereo not given in full)	none (no result: ROMK primary)
O=c1c2ccccc2nc2n1C(CSCc1ccc(Cl)cc1)CS2 (stereo not given)	none (no result: ROMK primary) | ROMK retest 0.0663
CCc1cc2c(NCC(=O)O)ncnc2s1	none (no result: Insulin prom inh, ROMK primary)
Cc1ccc(-n2cc(CN3CCC(CO)(Cc4cccc(C(F)(F)F)c4)CC3)cn2)cc1	none (no result: Insulin prom inh)
CC(C)c1ccc(/C=N/NC(=O)c2cccc(S(=O)(=O)N3CCOCC3)c2)cc1	ROMK primary 0.8 (no result: Insulin prom inh) | ROMK retest inactive
CCOC(=O)C1=C(C)NC(C)=C(C(=O)OCC)C1c1sccc1C	ROMK primary -5.3 (no result: Insulin prom inh) | ROMK retest 0.048
Cc1ccc(-n2cc(CNC(C)c3cnn(C)c3C)c(-c3ccc(F)cc3)n2)cc1 (stereo not given)	ROMK primary -4.1 (no result: Insulin prom inh) | ROMK retest 0.054
COc1cc([N+](=O)[O-])ccc1N/C=C/C(=O)c1cccs1	none (no result: ROMK primary) | ROMK retest 0.053
CC1(OC(=O)C2CCCC2)C(=O)C=C2C=C(c3ccsc3)N(C(CO)CO)C=C2C1=O (stereo not given)	none (no result: Insulin prom inh, ROMK primary)
CCOC(=O)Cc1csc(NC(=O)c2cc3c(s2)CCCC3)n1	none
OC(CNCC1(N2CCCCC2)CCCCC1)COc1ccc(Cl)cc1Cl (stereo not given)	ROMK primary -3.9 (no result: Insulin prom inh) | ROMK retest 0.053
Oc1ccc(/C=N/NC(=S)N/N=C/c2ccc(O)cc2)cc1	ROMK primary 3.3 (no result: Ins promoter up) | ROMK retest inactive
Cc1[nH]nc2c1C(c1ccsc1C)C(C#N)=C(N)O2 (stereo not given)	none
Cc1ccc(/C=C/C(=O)OCn2nnc3ccccc3c2=O)o1	none (no result: Insulin prom inh, ROMK primary)
Cc1ccc(NC(=O)CN(C)S(=O)(=O)c2ccc(Br)s2)cc1F	none
CCNc1ccc(S(=O)(=O)N(C)C)cc1NCC(=O)Nc1ccc(Br)cc1F	ROMK primary -3.2 | ROMK retest 0.062
Cn1cccc1/C=N/N1CCN(c2ccccc2)CC1	none (no result: Insulin prom inh)
O=C(CN1CCCCCC1)Nc1ccc(S(=O)(=O)N2CCOCC2)cc1	none (no result: Insulin prom inh, Ins promoter up)
Cc1nnsc1S(=O)(=O)Cc1ccccc1C(F)(F)F	none
Cc1nn(CCCC(=O)NCc2ccc(F)cc2)c(C)c1[N+](=O)[O-]	none
O=[N+]([O-])c1ccc(CN2CCN(Cc3c[nH]c4ccccc34)CC2)cc1	none (no result: Insulin prom inh)
